The text below walks through data of the supplement of paper PMC10811239.

What all share (assay): bioluminescence (viable cell) signal fold change after vs before treatment, normalised to DMSO (ratio); higher = more tumour cell growth / less inhibition
Common to all, as to conditions: 10 µM; treatment time 6 days

The test system of experiment [1] is LEGO organoid PT (PTEN-/-; TP53-/-). The protocol:
(§1)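 Luc2-labelled iPSC-derived glioblastoma-like organoids (LEGOs, genotypes PT = PTEN-/-;TP53-/-, PTCC = plus CDKN2A/B-/-, PTN = plus NF1-/-) were treated with 10 uM drug for 6 days (applied every other day) at 37 C. Bioluminescence imaging was done before treatment and 2 days after the last dose. BLI signals were normalised to the DMSO control on the same day and then to the pre-treatment signal (N=3).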

The test system of experiment [2] is LEGO organoid PTCC (PTEN-/-; TP53-/-; CDKN2A-/-; CDKN2B-/-). On the procedure: as §1
Experiment [3] has as its system LEGO organoid PTN (PTEN-/-; TP53-/-; NF1-/-). On the procedure:
as §1

On to `CN1CCN(C2=Nc3cc(Cl)ccc3Nc3ccccc32)CC1` [Clozapine], for which the bioluminescence was found to be 1.13 in experiment [1], 0.388 in experiment [2] and 0.617 in experiment [3].

Regarding `CCCN[C@H]1CCc2nc(N)sc2C1.Cl.Cl.O` [Pramipexole 2HCl Monohydrate], the bioluminescence in experiment [1] came out at 1.35; in experiment [2] it was 0.567; in experiment [3], 0.629.

`O=C(NC1CCN(CCCCC2(C(=O)NCC(F)(F)F)c3ccccc3-c3ccccc32)CC1)c1ccccc1-c1ccc(C(F)(F)F)cc1` [Lomitapide]: the results for the bioluminescence in experiment [1], in experiment [2] and in experiment [3] were 0.0143, 0.124 and 0, respectively.

As for `Cl.OC(CCN1CCCC1)(c1ccccc1)C1CCCCC1` (stereo not given) [Procyclidine hydrochloride], the bioluminescence in experiment [1] was 1.48; in experiment [2] it was 0.919; in experiment [3], 0.656.

Consider `Nc1ncn([C@H]2C[C@H](O)[C@@H](CO)O2)c(=O)n1` [Decitabine], for which the bioluminescence in experiment [1] worked out at 1.2; in experiment [2], 1.67; in experiment [3], 1.09.

With `CCOC(=O)c1ccc(C#Cc2ccc3c(c2)C(C)(C)CCS3)nc1` [Tazarotene], the results for the bioluminescence in experiment [1], in experiment [2] and in experiment [3] were 1.52, 1.42 and 1.11, respectively.

In the case of `Nc1nc(=O)n([C@@H]2CS[C@H](CO)O2)cc1F` [Emtricitabine], the bioluminescence in experiment [1] worked out at 0.905; in experiment [2], 0.872; in experiment [3] it was 0.495.

For the molecule `CCC(C)n1ncn(-c2ccc(N3CCN(c4ccc(OC[C@H]5CO[C@](Cn6cncn6)(c6ccc(Cl)cc6Cl)O5)cc4)CC3)cc2)c1=O` (stereo not given in full) [Itraconazole], the bioluminescence in experiment [1] stood at 1.69; in experiment [2], 0.596; in experiment [3] it was 1.31.

With `Cl.NC12CC3CC(CC(C3)C1)C2` [Amantadine hydrochloride], the bioluminescence in experiment [1] was 0.852; in experiment [2], 1.07; in experiment [3], 3.32.

In the case of `Cl.CN(C)CC\C=C1\c2ccccc2CCc2ccccc12` [Amitriptyline hydrochloride], the results for the bioluminescence in experiment [1], in experiment [2] and in experiment [3] were 1.32, 0.794 and 1.12, respectively.
